About 10,000 (3%) of roughly 330,000 compounds were called active. What follows is part of a selection rich in actives, with near analogues and random picks from the rest. Unmarked numbers belong to inactive results.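 Rule for the calls: active = inhibition of at least 50% at 8 µM in the primary screen; inactive = the rest.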
What follows are compounds tested against Protein Mdm4 (Homo sapiens) + E3 ubiquitin-protein ligase Mdm2 (Homo sapiens) (UniProt O15151+Q00987) (assay: disruptors of Mdm2/MdmX RING complex – cell-based, luminescence, split luciferase, SaOS-2, uHTS, primary screen (AID 485346)). Conditions: SaOS-2 split-luciferase Mdm2/MdmX complementation, at 8 µM, hits give high values.
Sequence of Protein Mdm4 (Homo sapiens) + E3 ubiquitin-protein ligase Mdm2 (Homo sapiens) (O15151 whole entry, looked up): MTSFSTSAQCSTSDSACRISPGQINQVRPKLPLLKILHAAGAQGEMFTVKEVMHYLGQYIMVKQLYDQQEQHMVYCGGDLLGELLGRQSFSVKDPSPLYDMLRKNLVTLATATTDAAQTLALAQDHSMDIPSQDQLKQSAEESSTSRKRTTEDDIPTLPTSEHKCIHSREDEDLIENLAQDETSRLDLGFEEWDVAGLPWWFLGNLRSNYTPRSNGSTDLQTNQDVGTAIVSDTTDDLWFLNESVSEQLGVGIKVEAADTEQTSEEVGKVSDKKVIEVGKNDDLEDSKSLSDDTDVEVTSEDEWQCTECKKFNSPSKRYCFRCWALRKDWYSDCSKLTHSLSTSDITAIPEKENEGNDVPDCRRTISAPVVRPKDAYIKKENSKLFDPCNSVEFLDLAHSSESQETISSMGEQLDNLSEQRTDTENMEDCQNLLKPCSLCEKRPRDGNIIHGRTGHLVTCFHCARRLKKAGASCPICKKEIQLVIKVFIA
Sequence of Protein Mdm4 (Homo sapiens) + E3 ubiquitin-protein ligase Mdm2 (Homo sapiens) (Q00987 whole entry, looked up): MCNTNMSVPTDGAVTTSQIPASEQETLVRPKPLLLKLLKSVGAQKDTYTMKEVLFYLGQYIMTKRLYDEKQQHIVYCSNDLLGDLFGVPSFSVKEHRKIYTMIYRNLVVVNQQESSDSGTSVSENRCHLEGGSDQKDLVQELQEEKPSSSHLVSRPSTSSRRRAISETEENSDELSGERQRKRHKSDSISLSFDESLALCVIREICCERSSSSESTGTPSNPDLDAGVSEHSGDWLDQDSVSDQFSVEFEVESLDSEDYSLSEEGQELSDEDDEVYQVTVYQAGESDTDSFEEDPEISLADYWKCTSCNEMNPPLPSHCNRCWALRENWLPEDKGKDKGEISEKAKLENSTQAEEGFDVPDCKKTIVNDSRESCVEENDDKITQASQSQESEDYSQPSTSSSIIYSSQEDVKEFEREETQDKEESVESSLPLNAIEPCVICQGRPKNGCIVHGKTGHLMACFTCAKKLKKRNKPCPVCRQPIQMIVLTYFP

Q: CCN(CC(=O)NCCCN1CCOCC1)S(=O)(=O)c1cc(Cl)ccc1Cl was tested. Which inhibition did it give?
A: 20.3%

Q: How did the inhibition turn out when O=C(/C=C/c1ccc(Cl)cc1)Nc1ccc(S(=O)(=O)Nc2ncccn2)cc1 was run?
A: 0.48%

Q: With CCN1C(=O)/C(=C\N2CCN(c3cccc(Cl)c3)CC2)SC1=S as the compound, how does the inhibition read?
A: 64.2% (active)

Q: How did the inhibition turn out when Cc1cc(=O)n2c3c(cccc13)CCC2 was run?
A: 0.512%

Q: CC1CN(C(=O)CCC(=O)NC2CCN(Cc3ccccc3)CC2)c2ccccc2O1 (stereo not given) was tested. Which inhibition did it give?
A: 22.7%

Q: For O=S(=O)(Nc1nccs1)c1ccc2c(c1)OCCO2, which inhibition is on record?
A: 12.5%

Q: How did the inhibition turn out when COc1ccc(S(=O)(=O)N2CCOCC2)cc1NC(=O)Cc1coc2cc(C)ccc12 was run?
A: 3.68%

Q: CC(NC(=O)COC(=O)C1CCN(S(=O)(=O)c2ccccc2C(F)(F)F)CC1)c1ccccc1 (stereo not given) was tested. Which inhibition did it give?
A: -7.62%

Q: With CC[C@]12c3[nH]c4ccc(Cl)cc4c3CCN1C(=O)[C@@H](CC(=O)NCCCOC)C[C@@H]2C(=O)N1CCN(C(=O)c2ccco2)CC1 as the compound, how does the inhibition read?
A: 2.9%

Q: How did the inhibition turn out when COc1ccc(C2CC(c3cccs3)=NN2C(=O)CCC(=O)O)cc1OC (stereo not given) was run?
A: 17.5%

Q: Which inhibition does the source give for COCCNC(=O)c1ccc(S(=O)(=O)c2ccc(Cl)cc2)c(NC(C)=O)c1 here?
A: 14.7%

Q: How did the inhibition turn out when COc1ccc(CC(=O)Nc2ccc(-c3nnc(-c4ccc(C)cc4)o3)cc2)cc1 was run?
A: 99.8% (active)

Q: For C=CCn1c(C)cc(C2=NNC(=NCC)SC2)c1C, which inhibition is on record?
A: 97.3% (active)

Q: How did the inhibition turn out when COc1cccc(-c2sc3ccc(OC)cc3c2-c2ccc(OCCN3CCCCC3)cc2)c1 was run?
A: 96.8% (active)

Q: How did the inhibition turn out when CC(C)[C@@H](C(=O)O)N(Cc1cccc(CN([C@H](C(=O)O)C(C)C)S(C)(=O)=O)c1)S(C)(=O)=O was run?
A: 9.86%

Q: Which inhibition does the source give for CSCCC1NC(=O)N(CC(=O)Nc2cccc(S(=O)(=O)N3CCCCCC3)c2)C1=O (stereo not given) here?
A: 2.6%

Q: For COc1ccccc1NS(=O)(=O)c1ccc(C(=O)N2CCN(c3ccccc3O)CC2)cc1, which inhibition is on record?
A: 19.3%

Q: How did the inhibition turn out when Cc1ccccc1NC(=O)NCC1CCN(Cc2cccc(Cl)c2)CC1 was run?
A: 8.22%

Q: With Cc1ccc2[nH]c(=O)c(CN(CC3COCCO3)C(=O)Nc3ccccc3C)cc2c1 (stereo not given) as the compound, how does the inhibition read?
A: 6.03%

Q: How did the inhibition turn out when CC1C(=O)N(Cc2ccccc2)c2ccccc2N1C(=O)c1ccccc1 (stereo not given) was run?
A: 4.7%

Q: How did the inhibition turn out when Cc1ccccc1-n1nnc2c(=O)oc3ccccc3c21 was run?
A: 8.39%

Q: CCCCN(CCCC)CC(O)Cn1c2ccccc2c(=O)c2ccccc21 (stereo not given) was tested. Which inhibition did it give?
A: 18.6%

Q: Which inhibition does the source give for Nc1nonc1-c1nc2ccccc2n1Cc1ccc(F)cc1 here?
A: 53.7% (active)

Q: How did the inhibition turn out when CCCC(O)(CCC)C(=O)NN(C(=O)CCl)c1cccc(C)c1 was run?
A: 94% (active)

Q: With O=C(CN1CCCCC1)NC(=O)Nc1ccccc1F as the compound, how does the inhibition read?
A: 12.7%

Q: Which inhibition does the source give for C/C(=N/OC(=O)c1ccc(Br)cc1)c1ccc(C)cc1 here?
A: 5.85%

Q: COc1ccc(Cl)cc1C(=O)Nc1ccc(N(C)C(C)=O)cc1 was tested. Which inhibition did it give?
A: 1.34%

Q: For Cc1n[nH]c(C)c1S(=O)(=O)N1CCCC(C(=O)Nc2ccc(Br)cc2)C1 (stereo not given), which inhibition is on record?
A: 18.8%

Q: Which inhibition does the source give for COC(=O)c1cc(NC(=O)Cc2ccccc2[N+](=O)[O-])ccc1Cl here?
A: -1.62%

Q: COc1ccccc1-c1sc2ccccc2c1-c1ccc(Br)nc1 was tested. Which inhibition did it give?
A: 1.19%

Q: How did the inhibition turn out when COC(=O)c1ccc(COC(=O)c2cnc(Cl)c(Cl)c2)cc1 was run?
A: 0.646%

Q: How did the inhibition turn out when COC(=O)c1cccc(N(CC(=O)NCC2CCCO2)C(=O)CCC(=O)Nc2cc(C)on2)c1 (stereo not given) was run?
A: 5.29%

Q: How did the inhibition turn out when O=C(NC1CCCC1)C1CCN(C(=O)Nc2cccc(Cl)c2)CC1 was run?
A: -30.9%

Q: With COC1=CCC2([N+](=O)[O-])CN(CC(=O)O)CC1([N+](=O)[O-])C2 (stereo not given) as the compound, how does the inhibition read?
A: 4.95%

Q: With N#Cc1ccc(Oc2ccc(C(F)(F)F)cc2NC(=O)c2ccc(F)cc2)cc1 as the compound, how does the inhibition read?
A: 9.08%

Q: For CN[C@H](C(=O)NC[C@H]1O[C@@H](n2cnc3c(N)ncnc32)[C@H](O)[C@@H]1O)[C@@H](C)OCc1ccccc1, which inhibition is on record?
A: 16.8%

Q: For Cc1noc(C)c1CCC(=O)N1CCCC(CO)(Cc2ccccc2)C1 (stereo not given), which inhibition is on record?
A: -31.3%

Q: With Cc1c(CC(=O)NCCCCCC(=O)O)c(=O)oc2cc3occ(-c4ccccc4)c3cc12 as the compound, how does the inhibition read?
A: 7.02%

Q: Which inhibition does the source give for CC(C)=CCCC1(C)C=Cc2c(ccc3c2[nH]c2cc(O)c(C)cc23)O1 (stereo not given) here?
A: 97.9% (active)

Q: With CN(Cc1ccccc1)C(=O)CSc1nc2ccccc2[nH]1 as the compound, how does the inhibition read?
A: -10.7%

Q: How did the inhibition turn out when C/C(=N\NC(=O)c1ccc(C)cc1)C1C(=O)c2ccccc2C1=O was run?
A: 1.09%

Q: How did the inhibition turn out when N/C(=N\OC(=O)/C=C/c1ccccc1)c1ccc(Br)cc1 was run?
A: 13.5%

Q: Which inhibition does the source give for Cc1c(C(=O)N/N=C/c2ccccc2)[nH]c2c([N+](=O)[O-])cccc12 here?
A: 60% (active)

Q: How did the inhibition turn out when CNC(=O)NC(=O)C(OC(=O)c1cccc(S(=O)(=O)N2CCCCC2)c1)c1ccccc1 (stereo not given) was run?
A: -21.4%

Q: With O=C(CSc1nc2ccccc2c(=O)[nH]1)Nc1nc(-c2ccc(Br)cc2)cs1 as the compound, how does the inhibition read?
A: 75.5% (active)

Q: For C/C(=N\NC(=O)c1ccccc1F)c1ccccn1, which inhibition is on record?
A: 64.2% (active)

Q: Which inhibition does the source give for Cn1nc(C(=O)OCC(=O)N(Cc2ccccc2)C(C)(C)C)c2ccccc2c1=O here?
A: 14.1%

Q: With C[C@H](NC(=O)OC(C)(C)C)c1nnc(SCC(=O)Nc2ccc(Br)cc2)o1 as the compound, how does the inhibition read?
A: 18.7%

Q: Cc1cc(CNC(=O)c2cccc([N+](=O)[O-])c2)c2ccccc2n1 was tested. Which inhibition did it give?
A: 57.9% (active)

Q: Which inhibition does the source give for Cc1ccc(C(=O)/C=C/Nc2ccc(S(=O)(=O)Nc3onc(C)c3C)cc2)cc1 here?
A: 0.513%

Q: How did the inhibition turn out when COc1ccc(NC(=O)c2cc(-c3cc(OC)c(OC)c(OC)c3)nc3ccccc23)c(OC)c1 was run?
A: 61.6% (active)

Q: For CC1CCC(N2CC(=O)N(Cc3ccc4c(c3)OCO4)C(c3ccc(F)cc3)C2=O)CC1 (stereo not given), which inhibition is on record?
A: -7.03%

Q: Which inhibition does the source give for CCOc1ccc(-c2nc(N)ncc2-c2ccccc2OC)c(O)c1 here?
A: 11.3%

Q: For COc1ccc(-c2c(C)cc3oc(=O)cc(-c4ccccc4)c3c2C)cc1C=O, which inhibition is on record?
A: 27.5%

Q: With COc1cc2c(cc1NC(=O)CN1CCN(S(=O)(=O)c3ccc(F)cc3)CC1)oc1ccccc12 as the compound, how does the inhibition read?
A: 49.9%

Q: O=C1c2ccccc2C(=O)N1CCC(c1ccccc1)c1ccco1 (stereo not given) was tested. Which inhibition did it give?
A: -4.99%

Q: With Cc1cc(=O)cc(C)n1-c1ccc(Cl)c(Cl)c1 as the compound, how does the inhibition read?
A: 15.1%

Q: With COc1cc([N+](=O)[O-])ccc1NC(=O)CN1CCCC1 as the compound, how does the inhibition read?
A: -4.27%

Q: How did the inhibition turn out when CCCCN(C(=O)C1=NN(c2cc(C)ccc2C)C(=O)CC1)c1c(N)n(CCC)c(=O)[nH]c1=O was run?
A: 4.43%

Q: For CC(C)(C)OC(=O)NNc1c2ccccc2nc2ccccc12, which inhibition is on record?
A: 95.7% (active)

Q: For Cc1ccc(NC(=O)c2nc[nH]c2C(=O)N[C@@H](CCCCNC(=O)OC(C)(C)C)C(=O)OC(C)(C)C)cc1, which inhibition is on record?
A: 31.7%

Q: Cc1ccc(S(=O)(=O)N(C)CC(=O)NCCc2c[nH]c3ccccc23)cc1 was tested. Which inhibition did it give?
A: 6.29%

Q: COc1ccc(NC(=O)CN(C)C(=O)c2cc(-c3ccc(C)o3)nc3ccccc23)cc1 was tested. Which inhibition did it give?
A: 30.3%

Q: With CCn1c(CC(=O)Nc2ccccc2C)nnc1SCC(=O)NC1=NCCS1 as the compound, how does the inhibition read?
A: 6.16%

Q: CC1=CC(=C(C#N)c2nc3ccccc3s2)C=C(C)N1c1ccc(F)cc1F was tested. Which inhibition did it give?
A: 12.5%

Q: How did the inhibition turn out when O=C(NCc1ccccc1Cl)C(=O)NCC1CCCN1S(=O)(=O)c1cccs1 (stereo not given) was run?
A: 2.29%

Q: With CC(C)C(=O)Nc1ccc2oc(=O)ccc2c1 as the compound, how does the inhibition read?
A: 3.99%

Q: With O=C(Nc1cccnc1)c1ccc(Cl)c([N+](=O)[O-])c1 as the compound, how does the inhibition read?
A: -11.2%

Q: With CN(C)c1nc(Nc2ccc(Cl)c(Cl)c2)nc(N(C)C)n1 as the compound, how does the inhibition read?
A: -14.8%

Q: With CC(C)CN(CC(C)C)CC(O)CN(c1ccccc1)S(=O)(=O)c1ccccc1[N+](=O)[O-] (stereo not given) as the compound, how does the inhibition read?
A: 31.5%

Q: For CC(C)(C)OC(=O)CNC(=O)c1[nH]cnc1C(=O)N[C@@H](Cc1ccccc1)C(=O)OCc1ccccc1, which inhibition is on record?
A: 9.35%

Q: O=C(N/N=C/c1sc(N2CCCCC2)nc1-c1cccs1)c1cccnc1 was tested. Which inhibition did it give?
A: 57.4% (active)

Q: O=C(/C=C/c1ccc(Cl)cc1Cl)c1cccnc1 was tested. Which inhibition did it give?
A: 17.5%

Q: For COc1ccc(-c2cc3ncccc3cn2)cc1, which inhibition is on record?
A: -99.3%

Q: Which inhibition does the source give for CC(C)CC(CCc1ccccc1)OS(N)(=O)=O (stereo not given) here?
A: -32.9%

Q: CCCCC(=O)Nc1ccc(C(=O)Nc2cc(C(F)(F)F)ccc2Cl)cc1 was tested. Which inhibition did it give?
A: 21.2%

Q: CCc1ccc(OCC(O)CN2CCN(CCO)CC2)cc1 (stereo not given) was tested. Which inhibition did it give?
A: 19.2%

Q: COCCNC(=O)COc1ccc(N(C)S(=O)(=O)c2ccc3ccccc3c2)cc1 was tested. Which inhibition did it give?
A: 16.8%

Q: COc1ccc(S(=O)(=O)N2CCCC(C(=O)Nc3ccc(NC(=O)c4ccccn4)cc3)C2)cc1 (stereo not given) was tested. Which inhibition did it give?
A: -15.5%

Q: For NC(=O)c1nsc(C(=O)N(CC(=O)NCc2ccc(F)cc2)Cc2ccco2)c1N, which inhibition is on record?
A: 9.54%

Q: Which inhibition does the source give for C#CCOCCOCCOCCNc1nc(N2CCN(C(=O)CCCCCCCCCCNC(=O)[C@H](CCCCN)n3cc(C)nn3)CC2)nc(N2CCN(C(=O)CCCCCCCCCCNC(=O)[C@H](CO)n3cc(CCCSC)nn3)CC2)n1 here?
A: 52.3% (active)

Q: For Cc1cc(C)c2nc(N3CCC(C(=O)NCCN4CCOCC4)CC3)sc2c1, which inhibition is on record?
A: 16.2%

Q: For O=C(CNC(=O)c1ccccc1Br)NNC(=O)c1cccs1, which inhibition is on record?
A: 4.78%

Q: How did the inhibition turn out when COCC1CCCN(C(=O)c2ccc3oc(C(C)C)nc3c2)C1 (stereo not given) was run?
A: 28.6%

Q: Which inhibition does the source give for CCOC(=O)CSc1nncc2ccc(OC)c(OC)c12 here?
A: 0.893%

Q: Which inhibition does the source give for CC1=C(C)CC(C(=O)NNC(=O)c2ccccc2O)C(C(=O)O)C1 (stereo not given) here?
A: 60.5% (active)

Q: With CC(C)(C)N1C(=O)[C@H]2[C@@H](c3ccc(Br)cc3)N3C(=O)N(c4cccc(Cl)c4)C(=O)[C@@]3(C)[C@H]2C1=O as the compound, how does the inhibition read?
A: 10.7%

Q: For C/C(=N/Nc1ccc(Cl)cc1)c1cnnc(-c2ccccc2)n1, which inhibition is on record?
A: -8.35%

Q: With O=C(CCc1nc2ccccc2c(=O)[nH]1)OCC(=O)c1cccc(Cl)c1 as the compound, how does the inhibition read?
A: 30.6%

Q: For COc1ccccc1/C=N\Nc1cc(C)nc(-n2nc(C)cc2C)n1, which inhibition is on record?
A: 57.4% (active)

Q: For CCOCCCNC(=O)C1(O)c2cc(Br)ccc2NC(=O)N1c1ccc(C)c(C)c1 (stereo not given), which inhibition is on record?
A: 18.7%

Q: How did the inhibition turn out when c1ccc(C2c3[nH]c4ccccc4c3CCN2Cc2cccn2-c2cccnc2)nc1 (stereo not given) was run?
A: 5.09%

Q: With C/C(=C(\C#N)C(=O)NCCCN1CCOCC1)N(C)C as the compound, how does the inhibition read?
A: 13.1%

Q: COc1ccc(C2=Nn3c(nnc3-c3ccccc3OC)SC2)cc1OC1CCCC1 was tested. Which inhibition did it give?
A: 88.2% (active)

Q: Which inhibition does the source give for Cc1ccc(N2C(=O)CC(Sc3ncn[nH]3)C2=O)cc1 (stereo not given) here?
A: 7.7%
